The first assay deals with Schistosoma mansoni schistosomula (LE). Briefly: XTT viability relative to DMSO control; higher = more viable (less active). Particulars: 72 h; 10 µM. The method, then:
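XTT/PMS was then added for a further 24 h (72 h total) and A450 was read. % viability = (sample - heat-killed control)/(DMSO control - heat-killed control) x 100, from duplicate wells in two independent experiments.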
(In general: Tetrazolium dyes change colour on reduction, which living cells bring about.)
For `O=C(Nc1cnc2ccccc2c1)c1cccc(-n2cnnn2)c1`, the XTT viability is 85.7%.

For `Cc1cc(C)n(-c2ccc(NC(=O)C3CCN(Cc4cnc(C)s4)CC3)cc2)n1`, the XTT viability is 135%.

As for `Cc1cc(O)nc(-n2nc(C)cc2C)n1`, the XTT viability was found to be 93.1%.

As for `O=C(C1CCN(c2nnnn2-c2ccccc2)CC1)N1CCc2ccccc2C1`, the XTT viability was determined as 117%.

Turning to `FC(F)(F)c1cnc(Sc2nnc(-c3ccncc3)o2)c(Cl)c1`, the XTT viability amounted to 74%.

As for `COc1cccc(-c2cc3c(Nc4cccnc4)nccc3[nH]2)c1`, the XTT viability turned out to be 104%.

`CCN(CC)CCCCCCNc1cc(OC)cc2c(C)ccnc12`: the XTT viability turned out to be 59.3%.

Regarding `Cc1ncc(-c2ccnc(Nc3ccc(S(C)(=O)=O)cc3)n2)n1C(C)C`, the XTT viability came to 66.9%.

As to `N=C(N)Nc1ccc(-c2ccc(-c3ccc(N=C(N)N)c(Cl)c3)o2)cc1Cl`, the XTT viability is 89.7%.

As to `O=C(Nc1ccccc1)c1ccc(-c2cc3ccncc3cc2OC2CCNCC2)s1`, the XTT viability is -18.1%.

As to `CC1CCCCN1C(=O)NCCc1coc(-c2ccc(F)cc2)n1` (stereo unspecified), the XTT viability turned out to be 131%.

As to `Cc1ccc(Oc2ccc(NC(=O)CNc3ccccc3N3CCCC3=O)cc2)cc1`, the XTT viability turned out to be 77%.

In the case of `Nc1ncnc2[nH]nc(Cc3cccc4ccccc34)c12`, the XTT viability was found to be 94.1%.

For `CCCCN(CCCC)c1c(C#N)cc(S(=O)(=O)Nc2ccccc2)cc1C#N`, the XTT viability was found to be 40.5%.

With `NS(=O)(=O)c1cncc(-c2ccc3nccc(-c4cn[nH]c4)c3n2)c1`, the XTT viability turned out to be 98.4%.

Take `Cc1nn2c(O)c3c(nc2c1-c1ccc(F)cc1)CCCC3`: the XTT viability was 113%.

`c1cncc(NCc2ccc(-c3cc4ccncc4cc3OC3CCNCC3)s2)c1`: the XTT viability is 14.8%.

Take `CC(=O)NC[C@H]1CN(c2ccc(N3CCSCC3)c(F)c2)C(=O)O1`: the XTT viability amounted to 145%.

`COc1ccc(-c2nc(-c3cccc(NC(=O)Cc4ccc(F)cc4)c3)no2)cc1OC`: the XTT viability amounted to 137%.

On to `CNC(=O)CNc1nc(-c2ccccn2)nc2scc(-c3ccccc3)c12`, for which the XTT viability came to 90%.

Take `COc1cc(Br)cc2cc(C(=O)Nc3cccc(C(F)(F)F)c3)c(=O)oc12`: the XTT viability turned out to be 90.6%.

For the molecule `O=C(CCC1CCCCC1)Nc1cccc(-c2nnc(-c3ccco3)o2)c1`, the XTT viability turned out to be 145%.

Consider `O=C(NC1CCCCC1)N1CCN(Cc2ccc3c(c2)OCO3)CC1`, for which the XTT viability amounted to 88.6%.

For `NCC(=O)N1CCn2c(nc(-c3ccccc3)c2Nc2ccc3c(c2)OCO3)C1`, the XTT viability amounted to 129%.

`COc1ccc(Nc2ccccc2NC(=O)c2ccc(O)nc2)cc1`: the XTT viability amounted to 176%.

For `O=C(Nc1cccc(Cl)c1)c1cnc(N2CCN(c3ccncc3)CC2)c(Cl)c1`, the XTT viability was 3.67%.

With `COc1cccc(-c2nc3c(N4CCCC4)cccc3n2CC2CCCN2)n1` (stereo unspecified), the XTT viability was 158%.

As to `CN(C(=O)c1cc2c(-c3cncnc3)cccc2[nH]1)c1ccccc1`, the XTT viability was 102%.

For `CN1CCN(c2nccc3nc(-c4ccc(F)c(F)c4)[nH]c23)CC1`, the XTT viability turned out to be 110%.

With `CNc1cc(C)nc(C2CN(C(=O)c3n[nH]c4ccccc34)CCO2)c1` (stereo unspecified), the XTT viability is 123%.

For `CN(C)c1cc(NC(=O)Nc2ccccc2)c2ccccc2n1`, the XTT viability was -13.7%.

Regarding `COc1cc(NC(=O)Cc2nn(C)c(=O)c3ccccc23)ccc1Cl`, the XTT viability was determined as 104%.

On to `O=C(NCCc1ccccc1)c1cc(-c2cccnc2)cnc1NCC1CC1`, for which the XTT viability was 85.9%.

Regarding `CN1CCN(CCCOc2ncc(Nc3ncc(-c4ccc(C(F)(F)F)c(F)c4)nc3C(N)=O)cn2)CC1`, the XTT viability turned out to be 5.2%.

Consider `Cc1cc(Cl)c(S(=O)(=O)N2CCCC2)cc1OCC(=O)NC1CCCCC1`, for which the XTT viability is 111%.

As for `CCCn1c(NC(=O)c2ccc3ccccc3n2)nc2ccccc21`, the XTT viability came to 5.68%.

Turning to `Cc1nn(C(=O)Nc2cccc(C(F)(F)F)c2)c(C)c1Sc1ncccn1`, the XTT viability was 137%.

Consider `CCOc1ccccc1NC(C)C(=O)Nc1cc(C(F)(F)F)ccc1N1CCOCC1` (stereo unspecified), for which the XTT viability was 96%.

For the next assay, the system named is Schistosoma mansoni schistosomula (NMRI). The assay can be described thus: phenotypic severity score (0-4); higher = more antischistosomal effect, active = 2 or more. Particulars: 24 h; 10 µM.
Take `O=C(Nc1cnc2ccccc2c1)c1cccc(-n2cnnn2)c1`: the phenotypic severity score is 0 (inactive).

Take `Cc1cc(C)n(-c2ccc(NC(=O)C3CCN(Cc4cnc(C)s4)CC3)cc2)n1`: the phenotypic severity score was 0 (inactive).

Regarding `Cc1cc(O)nc(-n2nc(C)cc2C)n1`, the phenotypic severity score was 0 (inactive).

As to `O=C(C1CCN(c2nnnn2-c2ccccc2)CC1)N1CCc2ccccc2C1`, the phenotypic severity score was 0 (inactive).

Consider `FC(F)(F)c1cnc(Sc2nnc(-c3ccncc3)o2)c(Cl)c1`, for which the phenotypic severity score was 0 (inactive).

Take `COc1cccc(-c2cc3c(Nc4cccnc4)nccc3[nH]2)c1`: the phenotypic severity score was 0 (inactive).

For the molecule `CCN(CC)CCCCCCNc1cc(OC)cc2c(C)ccnc12`, the phenotypic severity score is 0 (inactive).

Consider `Cc1ncc(-c2ccnc(Nc3ccc(S(C)(=O)=O)cc3)n2)n1C(C)C`, for which the phenotypic severity score is 0 (inactive).

Regarding `N=C(N)Nc1ccc(-c2ccc(-c3ccc(N=C(N)N)c(Cl)c3)o2)cc1Cl`, the phenotypic severity score was 0 (inactive).

In the case of `O=C(Nc1ccccc1)c1ccc(-c2cc3ccncc3cc2OC2CCNCC2)s1`, the phenotypic severity score is 0 (inactive).

In the case of `CC1CCCCN1C(=O)NCCc1coc(-c2ccc(F)cc2)n1` (stereo unspecified), the phenotypic severity score is 1 (inactive).

As for `Cc1ccc(Oc2ccc(NC(=O)CNc3ccccc3N3CCCC3=O)cc2)cc1`, the phenotypic severity score is 2 (active).

For `Nc1ncnc2[nH]nc(Cc3cccc4ccccc34)c12`, the phenotypic severity score is 1 (inactive).

Take `CCCCN(CCCC)c1c(C#N)cc(S(=O)(=O)Nc2ccccc2)cc1C#N`: the phenotypic severity score is 0 (inactive).

Turning to `NS(=O)(=O)c1cncc(-c2ccc3nccc(-c4cn[nH]c4)c3n2)c1`, the phenotypic severity score was 0 (inactive).

For `Cc1nn2c(O)c3c(nc2c1-c1ccc(F)cc1)CCCC3`, the phenotypic severity score is 0 (inactive).

Consider `c1cncc(NCc2ccc(-c3cc4ccncc4cc3OC3CCNCC3)s2)c1`, for which the phenotypic severity score was 3 (active).

With `CC(=O)NC[C@H]1CN(c2ccc(N3CCSCC3)c(F)c2)C(=O)O1`, the phenotypic severity score was 0 (inactive).

Turning to `COc1ccc(-c2nc(-c3cccc(NC(=O)Cc4ccc(F)cc4)c3)no2)cc1OC`, the phenotypic severity score was 0 (inactive).

As to `CNC(=O)CNc1nc(-c2ccccn2)nc2scc(-c3ccccc3)c12`, the phenotypic severity score was 0 (inactive).

`COc1cc(Br)cc2cc(C(=O)Nc3cccc(C(F)(F)F)c3)c(=O)oc12`: the phenotypic severity score is 0 (inactive).

For the molecule `O=C(CCC1CCCCC1)Nc1cccc(-c2nnc(-c3ccco3)o2)c1`, the phenotypic severity score was 2 (active).

For `O=C(NC1CCCCC1)N1CCN(Cc2ccc3c(c2)OCO3)CC1`, the phenotypic severity score was 0 (inactive).

Regarding `NCC(=O)N1CCn2c(nc(-c3ccccc3)c2Nc2ccc3c(c2)OCO3)C1`, the phenotypic severity score was 0 (inactive).

As to `COc1ccc(Nc2ccccc2NC(=O)c2ccc(O)nc2)cc1`, the phenotypic severity score was 0 (inactive).

Turning to `O=C(Nc1cccc(Cl)c1)c1cnc(N2CCN(c3ccncc3)CC2)c(Cl)c1`, the phenotypic severity score was 2 (active).

Regarding `COc1cccc(-c2nc3c(N4CCCC4)cccc3n2CC2CCCN2)n1` (stereo unspecified), the phenotypic severity score was 4 (active).

Consider `CN(C(=O)c1cc2c(-c3cncnc3)cccc2[nH]1)c1ccccc1`, for which the phenotypic severity score is 0 (inactive).

Regarding `CN1CCN(c2nccc3nc(-c4ccc(F)c(F)c4)[nH]c23)CC1`, the phenotypic severity score was 0 (inactive).

Turning to `CNc1cc(C)nc(C2CN(C(=O)c3n[nH]c4ccccc34)CCO2)c1` (stereo unspecified), the phenotypic severity score is 0 (inactive).

`CN(C)c1cc(NC(=O)Nc2ccccc2)c2ccccc2n1`: the phenotypic severity score is 1 (inactive).

Regarding `COc1cc(NC(=O)Cc2nn(C)c(=O)c3ccccc23)ccc1Cl`, the phenotypic severity score was 0 (inactive).

With `O=C(NCCc1ccccc1)c1cc(-c2cccnc2)cnc1NCC1CC1`, the phenotypic severity score is 0 (inactive).

In the case of `CN1CCN(CCCOc2ncc(Nc3ncc(-c4ccc(C(F)(F)F)c(F)c4)nc3C(N)=O)cn2)CC1`, the phenotypic severity score is 3 (active).

Turning to `Cc1cc(Cl)c(S(=O)(=O)N2CCCC2)cc1OCC(=O)NC1CCCCC1`, the phenotypic severity score is 0 (inactive).

Consider `CCCn1c(NC(=O)c2ccc3ccccc3n2)nc2ccccc21`, for which the phenotypic severity score was 1 (inactive).

On to `Cc1nn(C(=O)Nc2cccc(C(F)(F)F)c2)c(C)c1Sc1ncccn1`, for which the phenotypic severity score is 0 (inactive).

In the case of `CCOc1ccccc1NC(C)C(=O)Nc1cc(C(F)(F)F)ccc1N1CCOCC1` (stereo unspecified), the phenotypic severity score was 0 (inactive).

The record behind these values is the supplement of paper PMC6805474.
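Throughout, for phenotypic severity score (0-4): visual microscopic scoring of shape, motility and density changes versus 0.5% DMSO solvent controls, one point per descriptor, degeneracy or death scored 4, mean of duplicate wells.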
